Reference: PubChem BioAssay (NCI)
About 83,000 compounds went through this panel and 20% of them were active in at least one assay; those are over-represented in the sample as a whole.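 Single-concentration screen, 48 h exposure, 96-well plates. Endpoint: percent growth. Below 10 = active.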 Unmarked numbers belong to inactive results. Activity calls are given as the source filed them.

Legend:
Assay in all cases: NCI-60 one-dose screen, 48 h (100 = growth as untreated, 0 = no growth, -100 = all killed)
Conditions in all cases: 10 µM
NCI-H23 lung = system: NCI-H23 lung
NCI-H226 lung = system: NCI-H226 lung
NCI-H322M lung = system: NCI-H322M lung
HOP-62 NSCLC = system: HOP-62 NSCLC
NCI-H460 lung = system: NCI-H460 lung
NCI-H522 lung = system: NCI-H522 lung
A549/ATCC NSCLC = system: A549/ATCC NSCLC
786-0 renal = system: 786-0 renal
COLO 205 colon = system: COLO 205 colon
DU-145 prostate = system: DU-145 prostate

Structure (SMILES)	growth (NCI-H23 lung)	growth (NCI-H226 lung)	growth (NCI-H322M lung)	growth (HOP-62 NSCLC)	growth (NCI-H460 lung)	growth (NCI-H522 lung)	growth (A549/ATCC NSCLC)	growth (786-0 renal)	growth (COLO 205 colon)	growth (DU-145 prostate)
O=[N+]([O-])c1ccc(Oc2cccnc2)c([N+](=O)[O-])c1	96.5%	89.7%	94.8%	104%	109%	36.3%	102%	93.2%	55.5%	86.2%
N=c1nc(N)ncn1-c1ccccc1	93.1%	89.9%	108%	92.9%	106%	83.1%		98%	101%	112%
CCN(CCCCCCN1CC(=O)N(CCCCCCN(CC)Cc2ccccc2OC)CC1=O)Cc1ccccc1OC	60.4%	107%	96.5%	79.7%	75.1%	76%		74.2%	54.6%	76.7%
Cc1cc(=O)[nH]c(N/N=C/c2ccccc2O)n1	78.6%	91%	-5.84% (active)	61.3%	23.3%	77.3%	33.1%	93.4%	49.2%	78.8%
O=C1N=NC2=C1c1c3ccccc3c(O)n1CC2	96.7%	105%	98.9%	91.6%	110%	-36.3% (active)		101%	129%	121%
Cn1c(N)c(N=Nc2ccc(S(=O)(=O)Nc3nccs3)cc2)c(=O)n(C)c1=O	94%	104%	92.9%	105%	109%	82.2%	105%	98.1%	105%	106%
COc1ccc(-c2nsc3c2NC(=O)CC3c2ccc(F)cc2)cc1 (stereo not given)	59.5%	75.2%	39.6%	44.3%	17.2%	3.06% (active)	27.2%	57.5%	9.44% (active)	58.7%
O=C(NC(Cc1ccc(O)cc1)C(=O)N=Nc1c(O)[nH]c2ccccc12)c1ccccc1 (stereo not given)	95%	100%	102%	93.3%	107%	97.1%		98.9%	109%	108%
CCCCCCCC(C)NCCO (stereo not given)	102%	97.4%	88.9%	99.3%	106%	84.9%		94.7%	107%	106%
CN(C)Cc1cn(-c2ncc(-c3ccc(C(F)(F)F)cc3)c(NC3CCCCCC3)n2)nn1	95.6%	88.8%	88.3%	94.2%	93.4%	73.5%	95.2%	90.4%	70.9%	89.3%
COc1cc(C)ccc1C(=O)c1ccc(C)cc1OC	48.6%	62.9%	44.5%	27.7%	5.93% (active)	-6.71% (active)		48.7%	-24.9% (active)	0.538% (active)
Cc1cccc(C)c1NC(=O)c1sc2nc3c(cc2c1N)C(=O)CCC3	65.6%	83%	46.4%	112%	25.4%	61.7%		92.2%	15.2%	93.2%
CC(=O)c1nc2ccccc2n1CCN1CCN(C)CC1	46.2%	90.9%	31.9%	41%	13.1%	0.166% (active)		78.6%	2.73% (active)	-3.03% (active)
COc1cc(Nc2ncnc(Nc3ccc4c(n3)NC(=O)C(C)(C)O4)n2)cc(OC)c1OC	25.5%	-27.7% (active)	4.97% (active)	13.6%	12.1%	-11.6% (active)	-23.1% (active)	8.87% (active)	-2.65% (active)	18.8%
COc1cc2nc(Nc3cccc(NC(C)=O)c3)nc(N)c2cc1OC	135%	90.9%	120%	94.4%	110%	93.2%	105%	94.7%	109%	90.2%
COc1ccc(Oc2nc(NC3CCCC3)nc(Sc3ccc(OC)cc3)n2)cc1	79.6%	67.4%	90.5%	75.7%	47.7%	66.9%	72.8%	79.9%	82.2%	91.7%
NC1=NC(=O)C(c2ccccc2)(c2ccccc2)S1	106%	103%	111%	98.1%	113%	102%	104%	102%	117%	114%
COc1cc(/C(=C2/O[C@@H]([C@H]3COC(C)(C)O3)[C@H]3OC(C)(C)O[C@@H]23)c2ccc3ccccc3c2)cc(OC)c1OC	46.2%	66.9%	55.1%	48%	43.4%	8.05% (active)		-1.42% (active)	66.9%	2.86% (active)
C/C(N)=C(\C#N)C(=O)c1ccccc1	104%	98%	107%	105%		96.6%	97.6%	106%	105%	110%
COc1ccc(-c2cc(/C=C3\C(=O)Nc4ccc(OC)cc43)[nH]n2)cc1	67.1%	69.8%	53.9%	50.7%		11.1%	40.6%	65.3%	13%	40.4%
O=C1/C(=C\c2ccc(F)cc2)CN(C(=O)c2ccc([N+](=O)[O-])cc2)C/C1=C\c1ccc(F)cc1	49.3%	38.2%	76.3%	32.9%		46.9%	52.9%	20.3%	38.8%	25.5%
COc1ccc(-c2nc3ccccn3c2-c2nnc(-c3cc(OC)c(OC)c(OC)c3)o2)cc1	72.5%	60.3%	57.3%	37.1%		44.8%	60.9%	60.3%	53.3%	66.4%
CCC(=O)N1C/C(=C/c2ccc(Br)cc2)C(=O)/C(=C/c2ccc(Br)cc2)C1	-46.2% (active)	-62.8% (active)	-27.2% (active)	-67.4% (active)	-46.8% (active)	-79.6% (active)		-77.3% (active)	-93.1% (active)	-65.4% (active)
CC(C)(C)c1cc(Br)cc(C(C)(C)C)c1O	107%	97.5%	96.7%	120%	117%	115%		103%	113%	113%
O=C(C[P+](c1ccccc1)(c1ccccc1)c1ccccc1)C[P+](c1ccccc1)(c1ccccc1)c1ccccc1	-14.5% (active)	-71.8% (active)	-59.3% (active)	-59.8% (active)		-83.8% (active)	-27.9% (active)	-97.9% (active)	-27.9% (active)	-94% (active)
COc1cc(-c2cc(C(=O)N3CCN(C(=O)c4ccccc4NCc4ccco4)CC3)nc3cc(-c4ccccc4)nn23)cc(OC)c1OC	56.7%	57%	13.5%	45.2%		-6.6% (active)	24.6%	31.6%	-16.7% (active)	2.04% (active)
CC(C)=NNc1ncnc2c1ncn2C1OC(CO)C(O)C1O (stereo not given)	31.7%	32%	-1.85% (active)	7.08% (active)		14.8%	14.3%	35%	3.97% (active)	12.8%
CC(=O)c1nc2ccccc2n1CCNC(N)=O	82.1%	100%	95%	70.3%	55.2%	61.8%		95.1%	69.7%	93.2%
COc1ccc(-c2ccc3cc(C(=O)Nc4ccc(O)c(C(=O)/C=C/c5cc(OC)c(OC)c(OC)c5)c4)ccc3c2)cc1	94.3%	82.5%	100%	114%		87.7%	92.6%	102%	109%	102%
